In experiment [1] the target is RUNX1 (UniProt Q01196). The experiment in a line: RUNX1 binding intensity (PBM fluorescence), RUNX1 alone (arbitrary fluorescence units); higher = stronger binding. As to conditions: RUNX1 concentration 2 nM; ETS1 concentration 0 nM. The procedure:
(§1)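 Cooperative gcPBM on 36-bp genomic probes with neighbouring ETS1 and RUNX1 sites. Recombinant human RUNX1 (2 nM) was incubated alone or with ETS1 (25 nM) and detected with anti-RUNX1 antibody plus Alexa488 secondary. Values are medians over 4 replicate spots; the RUNX1+ETS1 data were normalised to the RUNX1-only data. The probes sit in constant array flanks that are not printed.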

In experiment [2] the target is T1, ETS1 (UniProt P14921).
T1 sequence: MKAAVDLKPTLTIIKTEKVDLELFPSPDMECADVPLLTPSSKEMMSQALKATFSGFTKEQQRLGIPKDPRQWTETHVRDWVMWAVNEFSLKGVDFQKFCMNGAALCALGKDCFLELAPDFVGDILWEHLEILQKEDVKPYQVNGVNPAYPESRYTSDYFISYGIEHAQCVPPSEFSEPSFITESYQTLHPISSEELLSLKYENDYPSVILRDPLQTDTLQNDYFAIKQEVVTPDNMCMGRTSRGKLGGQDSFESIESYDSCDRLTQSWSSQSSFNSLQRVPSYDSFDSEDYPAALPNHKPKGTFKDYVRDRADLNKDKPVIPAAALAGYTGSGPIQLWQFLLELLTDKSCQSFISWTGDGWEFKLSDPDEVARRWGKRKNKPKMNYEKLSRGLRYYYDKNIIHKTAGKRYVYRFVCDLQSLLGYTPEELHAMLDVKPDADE
Nature of the experiment: ETS1 binding intensity (PBM fluorescence) in presence of RUNX1, normalised to ETS1-only experiment (arbitrary fluorescence units); higher = stronger binding. As to conditions: ETS1 concentration 1 nM; RUNX1 concentration 25 nM.

Experiment [3] deals with RUNX1 (UniProt Q01196). The experiment in a line: RUNX1 binding intensity (PBM fluorescence) in presence of ETS1, normalised to RUNX1-only experiment (arbitrary fluorescence units); higher = stronger binding. As to conditions: RUNX1 concentration 2 nM; ETS1 concentration 25 nM. As for the experimental part:
as §1
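For RUNX1 binding intensity (PBM fluorescence) in presence of ETS1, normalised to RUNX1-only experiment in this document: Full-length recombinant human ETS1 or RUNX1 bound to double-stranded 36-bp genomic probes on microarrays, detected by protein-specific primary antibody and Alexa488 secondary, spot fluorescence as median of four replicate spots.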
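For RUNX1 binding intensity (PBM fluorescence), RUNX1 alone in this document: Full-length recombinant human RUNX1 bound to double-stranded 36-bp genomic probes on a high-density microarray, scored as Alexa488 fluorescence per spot via anti-RUNX1 antibody, median of four replicate spots.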

Chain of RUNX1 (Q01196 whole entry): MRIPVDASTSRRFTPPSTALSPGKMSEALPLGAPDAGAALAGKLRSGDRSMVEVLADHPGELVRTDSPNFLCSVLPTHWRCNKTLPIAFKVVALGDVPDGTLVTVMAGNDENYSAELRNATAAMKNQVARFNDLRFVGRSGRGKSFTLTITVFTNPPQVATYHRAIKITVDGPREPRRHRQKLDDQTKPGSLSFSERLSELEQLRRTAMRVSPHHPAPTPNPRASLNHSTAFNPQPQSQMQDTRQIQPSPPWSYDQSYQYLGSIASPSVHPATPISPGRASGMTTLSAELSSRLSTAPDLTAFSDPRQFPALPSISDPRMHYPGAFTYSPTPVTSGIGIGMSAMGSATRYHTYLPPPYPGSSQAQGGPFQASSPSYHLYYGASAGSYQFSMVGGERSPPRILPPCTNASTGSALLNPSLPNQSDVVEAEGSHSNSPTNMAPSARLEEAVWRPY

For the sequence GCGCGGGCAACTTCCGGTGTGGGTGACGAGTGGTGG, the RUNX1 binding intensity came to 778 in experiment [1] and 2700 in experiment [3]. In addition, in experiment [2], the ETS1 binding intensity was 12700.

For GAGTGCCGTTTCCCCCGCTCACCGCGGGCTAGGGAG, the RUNX1 binding intensity in experiment [1] was determined as 942; in experiment [3], 1040.

Take GGGTGAGTATTTCCTCCTGCGGTGGGTCGGCATGTA: the RUNX1 binding intensity in experiment [1] came to 796; in experiment [3], 1570.

On to CAAGGAGGCTTCCTGCGTGGGGCCGCAGAGCGAGTC, for which the RUNX1 binding intensity in experiment [1] was determined as 658; in experiment [3], 869.

CGAACTCCCGTCCGGCCGCGCCCGCAGCCCGCCGCC: the RUNX1 binding intensity in experiment [1] came to 960; in experiment [3], 1130.

On to GCACGGCGGAATTTCAAATGGGGTTTTGTGGTTTCT, for which the RUNX1 binding intensity in experiment [1] came to 1220; in experiment [3], 1280.

On to CTAGCCAGGAAGATAAAGAAGAAACCACCAAAGAGA, for which the RUNX1 binding intensity was 870 in experiment [1] and 834 in experiment [3].

In the case of AAGGGAGCCGCCCGGAAACCGCGCGGCAAAGATGCC, the RUNX1 binding intensity in experiment [1] turned out to be 734; in experiment [3] it was 1050. Besides, the ETS1 binding intensity in experiment [2] came out at 2940.

GCTAACGGAACCAGCACGCGGCCACCGCAGGAACCT: the RUNX1 binding intensity in experiment [1] was 853; in experiment [3], 869.

As for ATTAAAAAAATTTCCTTTGTGGTCACTTAGTTATTA, the figures for the RUNX1 binding intensity in experiment [1] and in experiment [3] were 1350 and 1520, respectively.

As for GCTGATAGAACAGGATGTGGTAAAGAAGCAGGCCAA, the RUNX1 binding intensity in experiment [1] amounted to 824; in experiment [3], 7890.

For the sequence AACCCACCGGATGGAAGCTGCCACTCAGCCGCAGGA, the RUNX1 binding intensity in experiment [1] was 836; in experiment [3], 1030. For the same sequence, the ETS1 binding intensity in experiment [2] came to 1700.

As for CCTGAAGCTCATGCGGAAAACCCACAAAGGGGTGCC, the RUNX1 binding intensity amounted to 932 in experiment [1] and 828 in experiment [3].

For the sequence GGGGAAAGGAAGAGGAAACCGCGAGTGCAAAGGCCC, the RUNX1 binding intensity in experiment [1] is 1140; in experiment [3], 2330. Moreover, the ETS1 binding intensity in experiment [2] stood at 1580.

Turning to AGTTTTCCGTCGGGCTCCCAGTGACGCCGCAGAGGT, the figures for the RUNX1 binding intensity in experiment [1] and in experiment [3] were 764 and 1180, respectively.

As for CCAGCGGAAAGCCGGTCAGGGGGAACCGCGGCGGGG, the results for the RUNX1 binding intensity in experiment [1] and in experiment [3] were 893 and 758, respectively.

With ATCTTCAGGAAGCGGTATCAACCTGAAAACCACCAC, the RUNX1 binding intensity turned out to be 772 in experiment [1] and 1250 in experiment [3].

For ATTGCTTCCGACGCTACTCCTGCCGGGTCACCACAG, the RUNX1 binding intensity was 785 in experiment [1] and 1020 in experiment [3].

As for GCCGCCGTTTCCTGATTGGTTGTGGGTGGCTACCTC, the RUNX1 binding intensity was 834 in experiment [1] and 1660 in experiment [3].

As to CCCAGGGCAGGAAGGGCCAAACCGCTACTGCCACTG, the values for the RUNX1 binding intensity in experiment [1] and in experiment [3] were 744 and 908, respectively. Further, the ETS1 binding intensity in experiment [2] came out at 2080.

For the sequence GAGGCCGAAAGGAAGTTTGAGGTTAAGCACAAGATG, the RUNX1 binding intensity in experiment [1] was found to be 792; in experiment [3], 1060. Also, in experiment [2], the ETS1 binding intensity worked out at 1900.

For TGGAGTGGAGGAAGTGGTGTTACCACAGCTCAGAGG, the RUNX1 binding intensity in experiment [1] was found to be 726; in experiment [3], 1230. The ETS1 binding intensity in experiment [2] came out at 2680.

In the case of CAGATTCAAGGAAGTGGTGGTGGTTTGGTGTCGTTG, the results for the RUNX1 binding intensity in experiment [1] and in experiment [3] were 755 and 907, respectively. Besides, the ETS1 binding intensity in experiment [2] was found to be 1370.

With TCGCCCGCCGCTTCCTGTCGCGGCGCCGCAGAGGCC, the RUNX1 binding intensity in experiment [1] is 821; in experiment [3] it was 3000. In addition, in experiment [2], the ETS1 binding intensity was determined as 1890.

The values above are taken from the supplement of paper PMC10681739.
